Measured values taken from the supplement of paper PMC11634586.
Structures can show the parent of a compound that is named as a salt. Unmarked numbers belong to inactive results.

Each molecule was assayed on NCI-H1688 (assay: inhibition of cell viability relative to untreated control (fraction); higher = stronger growth inhibition, active = 0.5 or more). Settings: 30 µM; 24 h.
Method in brief: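 NCI-H1688 small cell lung cancer cells were seeded at 3 × 10^3 cells/well in 96-well plates and treated 24 h later with a natural compound library (TargetMol) at 30 µM for 24 h, at 37°C with 5% CO2. Viability was read in triplicate with Cell Counting Kit-8 as absorbance at 450 nm. Inhibition of cell viability is expressed as a fraction, derived from viability normalised to the untreated control.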

Structure (SMILES)	inhibition of cell viability
COc1cc2c(c(OC)c1OC)-c1c(cc(OC)c(OC)c1OC)CC(C)C(C)C2 (configuration not stated) [Schizandrin A]	-0.0474
O=C(O)/C=C/c1ccc(O)cc1 [p-Coumaric acid]	0.0191
COc1cc(C[C@H]2C(=O)OC[C@@H]2Cc2ccc(OC)c(OC)c2)ccc1O [Arctigenin]	0.431
OC[C@@H](O)[C@@H](O)CO [Erythritol]	0.038
CC(C)=CCC[C@](C)(O[C@@H]1O[C@H](CO)[C@@H](O)[C@H](O)[C@H]1O)[C@H]1CC[C@]2(C)[C@@H]1[C@H](O)C[C@@H]1[C@@]3(C)CC[C@H](O)C(C)(C)[C@@H]3[C@@H](O[C@@H]3O[C@H](CO)[C@@H](O)[C@H](O)[C@H]3O[C@@H]3OC[C@@H](O)[C@H](O)[C@H]3O)C[C@]12C [Notoginsenoside R1]	-0.0107
O=c1ccc2cc(O)c(O)cc2o1 [Esculetin]	0.643 (active)
O=C1c2c(O)cccc2C([C@@H]2O[C@H](CO)[C@@H](O)[C@H](O)[C@H]2O)c2cc(CO)cc(O)c21 (some centres not stated) [Aloin]	-0.014
NC[C@@H]1O[C@H](O[C@H]2[C@@H](O)[C@H](O[C@@H]3[C@@H](O)[C@H](N)C[C@H](N)[C@H]3O[C@H]3O[C@H](CO)[C@@H](O)[C@H](O)[C@H]3N)O[C@@H]2CO)[C@H](N)[C@@H](O)[C@@H]1O [Paromomycin Sulfate]	-0.0298
COc1cc([C@@H]2c3cc4c(cc3[C@@H](O[C@@H]3O[C@@H]5CO[C@@H](C)O[C@H]5[C@H](O)[C@H]3O)[C@H]3COC(=O)[C@H]23)OCO4)cc(OC)c1O [Etoposide]	0.664 (active)
C=C1C(=O)O[C@@H]2C[C@@]3(C)CCC[C@H](C)C3=C[C@H]12 [Helenine]	0.789 (active)
C[N+](C)(C)CC(=O)O [Betaine]	0.299
O=c1c(O)c(-c2ccc(O)cc2)oc2cc(O)cc(O)c12 [Kaempferol]	-0.00334
CC(C)CCC[C@@H](C)[C@H]1CC[C@H]2[C@@H]3CC[C@H]4CC(=O)CC[C@]4(C)[C@H]3CC[C@]12C [5alpha-Cholestan-3-one]	-0.0937
O=C(O)c1cccnc1 [Nicotinic acid]	0.0212
O=C1C[C@@H](c2ccc(O[C@@H]3O[C@H](CO)[C@@H](O)[C@H](O)[C@H]3O)cc2)Oc2cc(O)ccc21 [Liquiritin]	0.0621
COc1ccccc1O [Guaiacol]	-0.0875
CO[C@H]1C[C@@H]2CC[C@@H](C)[C@@](O)(O2)C(=O)C(=O)N2CCCC[C@H]2C(=O)O[C@H]([C@H](C)C[C@@H]2CC[C@@H](O)[C@H](OC)C2)CC(=O)[C@H](C)/C=C(\C)[C@@H](O)[C@@H](OC)C(=O)[C@H](C)C[C@H](C)/C=C/C=C/C=C/1C [Rapamycin (Sirolimus)]	0.76 (active)
CCOC(=O)C1=C[C@]2(CC)CCCN3CCc4c(n1c1ccccc41)[C@@H]32 [Vinpocetine]	-0.174
O=c1c(-c2ccc(O)cc2)coc2cc(O)ccc12 [Daidzein]	0.0274
C[C@H]1O[C@H](O[C@H]2[C@H](O)[C@@H](O)[C@@H](O[C@H]3[C@H](O)[C@@H](O)C(O)O[C@@H]3CO)O[C@@H]2CO)[C@H](O)[C@@H](O)[C@@H]1N[C@H]1C=C(CO)[C@@H](O)[C@H](O)[C@H]1O (some centres not stated) [Acarbose]	-0.208
O=C(O)[C@H]1O[C@@H](Oc2cc3oc(-c4ccccc4)cc(=O)c3c(O)c2O)[C@H](O)[C@@H](O)[C@@H]1O [Baicalin]	-0.127
COc1ccc(C(C)=O)c(O)c1 [Paeonol]	0.0334
CC1=CC(=O)CC(C)(C)[C@@]1(O)/C=C/C(C)=C\C(=O)O [Abscisic acid]	-0.139
CC(=O)OC/C=C(C)/C=C/C=C(C)/C=C/C1=C(C)CCCC1(C)C [Retinyl acetate]	-0.265
C=C(C)[C@H]1CC=C(C)C(=O)C1 [(S)-(+)-Carvone]	0.248
CC1(C)CCCC2(C)OC(=O)C=C12 (configuration not stated) [Dihydroactinidiolide]	0.194
O=C1C=C(O)C(=O)c2ccccc21 [Lawsone]	-0.319
